Source: PubChem BioAssay (Tox21)
Inconclusive results are not listed. Entries that show only a call come without a potency. Unmarked numbers belong to inactive results. Calls of active or inactive are those of the source. Unless noted, the call rests on the fitted dose curve; in most records, active means well fitted curve in the direction sought with a large enough effect in the repeat runs; inconclusive means weak or mixed curves; inactive means no such curve, though single readings can be large; an effect the other way counts as inactive or inconclusive.

How the values were obtained:
[1] = qHTS assay to identify small molecule agonists of the NFkB signaling pathway - cell viability counter screen (AID 1159515; calls by dose curve; further: series mostly up to about 61 µM; nearly all actives have a fitted effect of over 55% in size)
In short: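 Counter screen run alongside the NFkB-bla agonist assay: ME-180 reporter cells exposed to compounds for 5 hr, then lysed with CellTiter-Glo in the same wells. Luminescence, read after 30 min, reflects viable cells.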

[2] = qHTS assay to identify small molecule agonists of the endoplasmic reticulum stress response signaling pathway (AID 1159516; active means well fitted activation curve with a large enough effect in the signal ratio in the repeat runs, not every such curve was filed as active; the % refers to the signal ratio)
In short: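 For this screen, HeLa cells stably carrying beta-lactamase under the ER stress response element received test compounds, positive controls or DMSO for 5 hr at 37 C; B/G FRET substrate was then added and dual-wavelength emission recorded.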

[3] = qHTS assay to identify small molecule agonists of the endoplasmic reticulum stress response signaling pathway - cell viability counter screen (AID 1159517; calls by dose curve; further: series mostly up to about 61 µM; nearly all actives have a fitted effect of over 50% in size)
In short: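 Cpd-treated ESRE-bla HeLa (5 hr, 37 C) → LiveBLAzer 2 hr RT → CellTiter-Glo 30 min RT → luminescence.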

[4] = qHTS assay to identify small molecule antagonists of the retinoid-related orphan receptor gamma (ROR-gamma) signaling pathway - cell viability counter screen (AID 1159520); further: nearly all actives have a fitted effect of over 50% in size
In short: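 Tet-on ROR gamma CHO cells (1,000/well) were plated 4 hr, given compounds in DMSO for 2 hr at 37 C, then induced with 1 uM final doxycycline for 16 hr. Viability was read as ATP by CellTiter-Glo luminescence after 30 min.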

[5] = qHTS assay to identify small molecule agonists of the AP-1 signaling pathway - cell viability counter screen (AID 1159525; calls by dose curve; further: nearly all actives have a fitted effect of over 55% in size)
In short: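 Each titration point was normalised to DMSO and tetra n-octyl ammonium bromide controls. The read was Cell Titer Glo luminescence after 30 min at RT, following 5 h compound exposure of ME-180 AP-1-bla cells at 37 °C.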

[6] = qHTS assay to identify small molecule agonists of the AP-1 signaling pathway (AID 1159526; calls by dose curve)
[7] = biological target: Retinoic acid receptor RXR-alpha (Homo sapiens) (UniProt P19793); experiment: qHTS assay to identify small molecule agonists of the RXR signaling pathway (AID 1159527; calls by dose curve; further: nearly all actives have a fitted effect of over 35% in size; further: potency means the concentration at half of the fitted maximal effect)
In short: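 Agonist mode; 9-cis retinoic acid positive control. HEK 293T UAS-bla reporter cells, 2% charcoal-stripped FBS, 16 hr compound exposure at 37 C/5% CO2. LiveBLAzer B/G FRET substrate 2 hr RT; ex 405, em 460/530 nm.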

[8] = qHTS assay to identify small molecule agonists of the RXR signaling pathway - cell viability counter screen (AID 1159529); further: series mostly up to about 77 µM; nearly all actives have a fitted effect of over 50% in size
In short: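 Luminescence from CellTiter-Glo (30 min, RT) measured viability in the same wells as the beta-lactamase reporter readout. Cells: GeneBLAzer RXR-alpha HEK 293T, 2% charcoal-stripped FBS. Compound exposure 16 hr, 37 C.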

[9] = qHTS assay to identify small molecule antagonists of the retinoid acid receptor (RAR) signaling pathway - cell viability counter screen (AID 1159551); further: nearly all actives have a fitted effect of over 35% in size
In short: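 Measured by luminescent ATP detection, viability reflects C3RL4 cells treated 6 h at 37 C with test chemicals in the presence of 1 uM (final) retinol.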

[10] = qHTS assay to identify small molecule antagonists of the retinoic acid receptor (RAR) signaling pathway (AID 1159552; further: nearly all actives have a fitted effect of over 50% in size; further: potency means the concentration at half of the fitted maximal effect)
In short: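 Luminescence from a RARE luciferase reporter in C3RL4 cells served as read-out. Cells received compounds together with 1 uM final retinol and incubated 6 hr at 37 C before detection reagent was added for 30 min at room temperature.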

[11] = qHTS assay to identify small molecule agonists of the retinoic acid receptor (RAR) signaling pathway (AID 1159553); further: potency means the concentration at half of the fitted maximal effect
In short: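 6 hr compound exposure (DMSO vehicle) of overnight-plated C3RL4 RARE-luc cells at 37 C; luminescence quantified after 30 min RT with luciferase reagent.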

[12] = qHTS assay to identify small molecule antagonists of the estrogen related receptor (ERR) signaling pathway from Tox21 library - cell viability counter screen (AID 1224834); further: nearly all actives have a fitted effect of over 30% in size; further: potency means the concentration at half of the fitted maximal effect
In short: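 Seeded ERR cells were rested 6 h at 37 C/5% CO2 before compounds, positive and negative controls or DMSO were added. Incubation continued for 17.5 h, and viability was then quantified by CellTiter-Fluor fluorescence.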

[13] = qHTS assay to identify small molecule antagonists of the vitamin D receptor (VDR) signaling pathway - cell viability counter screen (AID 743225); further: nearly all actives have a fitted effect of over 50% in size
In short: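 Viability counter screen run in the same wells as the beta-lactamase reporter assay: HEK 293T VDR-UAS-bla cells, 16 h compound exposure at 37C with 3 nM (final) 1-alpha,25-dihydroxyvitamin D3. CellTiter-Glo luminescence, 30 min, room temperature.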

[14] = biological target: Nuclear receptor ROR-gamma (Homo sapiens) (UniProt P51449); experiment: qHTS assay to identify small molecule antagonists of the retinoid-related orphan receptor gamma (ROR-gamma) signaling pathway (AID 1159521)
In short: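 Luminescence readout (ONE-Glo, 30 min RT) after 16 h doxycycline induction; loss of signal scored as antagonism. CHO cells with TET-inducible RORγ and RORE-LUC reporter; compounds added 2 h before 1 uM final doxycycline.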

Chain of Retinoic acid receptor RXR-alpha (Homo sapiens) (P19793 whole entry, looked up): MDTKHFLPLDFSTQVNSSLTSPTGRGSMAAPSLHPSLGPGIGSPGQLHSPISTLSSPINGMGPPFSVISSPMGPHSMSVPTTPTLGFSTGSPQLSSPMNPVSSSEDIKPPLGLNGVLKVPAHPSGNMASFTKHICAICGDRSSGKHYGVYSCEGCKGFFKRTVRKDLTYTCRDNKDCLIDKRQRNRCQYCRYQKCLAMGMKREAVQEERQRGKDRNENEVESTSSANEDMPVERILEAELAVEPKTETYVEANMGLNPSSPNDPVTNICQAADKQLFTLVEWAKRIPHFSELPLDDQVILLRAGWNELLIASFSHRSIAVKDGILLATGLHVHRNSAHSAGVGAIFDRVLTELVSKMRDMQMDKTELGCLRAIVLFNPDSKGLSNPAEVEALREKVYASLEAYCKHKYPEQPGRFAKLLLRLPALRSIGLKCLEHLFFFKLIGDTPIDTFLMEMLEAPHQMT

SMILES	Potency [1]	Potency [2]	Potency [3]	Potency [4]	Potency [5]	Potency [6]	Potency [7]	Potency [8]	Potency [9]	Potency [10]	Potency [11]	Potency [12]	Potency [13]	Potency [14]
C#CCO	inactive	inactive	inactive	inactive	inactive	inactive	inactive	inactive	inactive	inactive	inactive	inactive	–	–
CCCCn1cc[n+](C)c1 (tested in a mixture with another compound)	inactive	inactive	inactive	inactive	inactive	inactive	inactive	inactive	inactive	–	–	inactive	inactive	–
COC(=O)C(C)N(C(=O)c1ccco1)c1c(C)cccc1C (stereo not given)	inactive	inactive	inactive	inactive	inactive	inactive	inactive	inactive	–	–	inactive	–	inactive	–
CC(=O)[O-].CC(=O)[O-].O.O.[Zn+2]	inactive	inactive	inactive	inactive	inactive	inactive	inactive	inactive	inactive	–	–	inactive	inactive	–
N#CSCc1ccccc1	inactive	inactive	inactive	inactive	inactive	inactive	inactive	inactive	inactive	48.8 µM (active)	–	inactive	inactive	–
CC(Cl)CCl (stereo not given)	inactive	inactive	inactive	inactive	inactive	inactive	inactive	–	inactive	inactive	inactive	inactive	–	–
Cc1ccn2nc(S(=O)(=O)Nc3c(F)cccc3F)nc2n1	inactive	inactive	inactive	inactive	inactive	inactive	inactive	–	inactive	inactive	inactive	inactive	inactive	–
CNC(=O)Oc1cc(C)cc(C(C)C)c1	inactive	inactive	inactive	inactive	inactive	inactive	11 µM (active)	–	inactive	–	inactive	inactive	inactive	–
CCN(CC)C(=O)N[C@@H]1C=C2c3cccc4[nH]cc(c34)C[C@@H]2N(C)C1	inactive	inactive	inactive	inactive	inactive	inactive	inactive	inactive	inactive	inactive	inactive	inactive	inactive	–
CNN	inactive	inactive	inactive	inactive	inactive	inactive	inactive	inactive	inactive	–	–	inactive	inactive	–
CC[N+]1(CC)CCC(OC(=O)C(O)(c2ccccc2)c2ccccc2)C1 (stereo not given)	inactive	inactive	inactive	inactive	inactive	inactive	inactive	inactive	inactive	–	inactive	inactive	inactive	–
O.O.O.O.O.O.O=S(=O)([O-])[O-].[Ni+2]	inactive	inactive	inactive	inactive	inactive	inactive	inactive	inactive	inactive	–	–	inactive	–	–
CCCCN(CCCC)C(=S)[S-].CCCCN(CCCC)C(=S)[S-].[Ni+2]	inactive	inactive	inactive	inactive	inactive	inactive	inactive	inactive	inactive	inactive	–	–	–	–
O=NN(CCO)CCO	inactive	inactive	inactive	inactive	inactive	inactive	inactive	inactive	inactive	inactive	inactive	–	inactive	–
CC(C)NCC(O)c1ccccc1Cl (stereo not given)	inactive	inactive	inactive	inactive	inactive	inactive	inactive	–	inactive	inactive	inactive	inactive	inactive	–
NC(=O)C(Cl)Cl	inactive	inactive	inactive	inactive	inactive	inactive	inactive	–	inactive	inactive	inactive	–	inactive	–
N#Cc1ccc(N(CC(N)=O)CC(F)(F)F)cc1C(F)(F)F	inactive	inactive	inactive	inactive	inactive	inactive	inactive	inactive	inactive	inactive	inactive	inactive	inactive	–
ClC1(Cl)C2(Cl)C3(Cl)C4(Cl)C(Cl)(Cl)C5(Cl)C3(Cl)C1(Cl)C5(Cl)C24Cl (stereo not given)	inactive	inactive	inactive	inactive	inactive	inactive	inactive	inactive	inactive	inactive	inactive	inactive	–	–
COC(=O)c1ccccc1S(=O)(=O)NC(=O)Nc1nc(C)nc(OC)n1	inactive	inactive	inactive	inactive	inactive	inactive	inactive	inactive	inactive	inactive	inactive	inactive	–	–
O=P(Cl)(Cl)Cl	inactive	inactive	inactive	inactive	inactive	inactive	inactive	inactive	inactive	inactive	inactive	inactive	–	–
CCCC[N+]1(C)CCCC1 (tested in a mixture with another compound)	inactive	inactive	inactive	inactive	inactive	inactive	inactive	inactive	inactive	–	–	inactive	inactive	–
C[N+]1(C)[C@@H]2CC[C@H]1CC(OC(=O)C(CO)c1ccccc1)C2 (stereo not given in full)	inactive	inactive	inactive	inactive	inactive	inactive	inactive	inactive	inactive	inactive	inactive	inactive	inactive	–

SMILES	Potency [1]	Potency [2]	Potency [3]	Potency [4]	Potency [5]	Potency [6]	Potency [7]	Potency [8]	Potency [9]	Potency [10]	Potency [11]	Potency [12]	Potency [13]	Potency [14]
CNC(C)(C)Cc1ccccc1	inactive	inactive	inactive	inactive	inactive	inactive	inactive	inactive	inactive	–	–	inactive	inactive	–
O=S(=O)(O)F	inactive	inactive	inactive	inactive	inactive	inactive	inactive	inactive	inactive	inactive	inactive	inactive	inactive	–
C[C@@H]1CC2=CC(=O)CC[C@@H]2[C@H]2CC[C@@]3(C)[C@@H](CC[C@]3(C)O)[C@@H]21	inactive	inactive	inactive	inactive	inactive	inactive	inactive	inactive	inactive	–	inactive	–	inactive	–
CC1CN1 (stereo not given)	inactive	inactive	inactive	inactive	inactive	inactive	inactive	inactive	inactive	inactive	inactive	–	inactive	–
O=C(CCCCl)c1ccc(F)cc1	inactive	inactive	inactive	inactive	inactive	inactive	inactive	inactive	inactive	inactive	26.6 µM (active)	inactive	inactive	–
CCn1cc[n+](C)c1 (tested in a mixture with another compound)	inactive	inactive	inactive	inactive	inactive	inactive	inactive	inactive	inactive	–	–	inactive	inactive	–
C=CCBr	inactive	inactive	inactive	inactive	inactive	inactive	inactive	inactive	inactive	–	–	inactive	inactive	–
ClC(Cl)C(Cl)(Cl)Cl	inactive	inactive	inactive	inactive	inactive	inactive	inactive	–	inactive	inactive	inactive	inactive	inactive	–
[O-][Cl+3]([O-])([O-])O	inactive	inactive	inactive	inactive	inactive	inactive	inactive	inactive	inactive	–	–	–	–	–
c1cc[n+]2c(c1)-c1cccc[n+]1CC2	inactive	inactive	inactive	inactive	inactive	inactive	inactive	inactive	inactive	–	inactive	inactive	inactive	–
ClCBr	inactive	inactive	inactive	inactive	inactive	inactive	inactive	–	–	inactive	inactive	inactive	inactive	–
CN1CCc2cc(Cl)c(O)cc2[C@H]2c3ccccc3CC[C@@H]21	inactive	inactive	inactive	inactive	inactive	inactive	–	–	inactive	–	–	inactive	–	–
CC(=O)[O-].CC(=O)[O-].CC(=O)[O-].[Cr+3]	inactive	inactive	inactive	inactive	inactive	–	inactive	inactive	inactive	–	–	inactive	inactive	–
O=S(=O)(NS(=O)(=O)C(F)(F)F)C(F)(F)F	inactive	inactive	inactive	inactive	–	–	–	–	–	–	–	43.1 µM (active)	inactive	–
COC(=O)c1cc(Oc2ccc(Cl)cc2Cl)ccc1[N+](=O)[O-]	inactive	inactive	inactive	–	inactive	inactive	–	inactive	inactive	inactive	inactive	–	–	54.5 µM (active)
CC(C)=CCN1CC[C@@]2(C)c3cc(O)ccc3C[C@@H]1[C@@H]2C	inactive	inactive	inactive	inactive	inactive	inactive	–	inactive	inactive	inactive	inactive	inactive	inactive	–
CSC(=O)c1c(C(F)F)nc(C(F)(F)F)c(C(=O)SC)c1CC(C)C	inactive	inactive	inactive	–	inactive	inactive	–	–	inactive	–	inactive	inactive	–	54.2 µM (active)
CC(=O)O.CC(=O)O.CC(=O)O.CC(=O)O.CC(=O)O.CC(=O)O.CC(=O)O.O.O.[Cr].[Cr].[Cr]	inactive	inactive	inactive	inactive	inactive	inactive	inactive	–	inactive	–	–	inactive	–	–
O=c1[nH]c(Cl)c(Cl)cc1Cl	inactive	inactive	inactive	inactive	inactive	inactive	–	–	inactive	inactive	inactive	inactive	inactive	–
C=CCOC(=O)c1ccccc1N	inactive	inactive	inactive	inactive	inactive	inactive	–	–	–	inactive	inactive	inactive	inactive	–
O=c1[nH]c2cc(Cl)ccc2n1C1CCNCC1	inactive	inactive	inactive	inactive	inactive	inactive	–	inactive	inactive	inactive	inactive	–	–	–
